Reference: PubChem BioAssay (NCI)
Values joined by “and” are separate entries in the source; they are usually repeats but may differ in a detail not shown here. Equal entries are not always repeated. About 83,000 compounds went through this panel and 20% of them were active in at least one assay; those are over-represented in the sample as a whole.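 Percent growth is the endpoint: 0 to 100 indicates growth inhibition (40 means 60% inhibition), 0 means no net growth, and negative values indicate cell death.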 A structure can be active in one record and inactive in another. Active and inactive are the calls of the source. How the source made its calls: active means growth percent below 10; inactive means the rest.

Key:
Experiment in all cases: NCI-60 one-dose screen, 48 h (100 = growth as untreated, 0 = no growth, -100 = all killed)
[1] = system: HCT-15 colon; conditions: 10 µM unless noted
[2] = system: HT29 colon; conditions: 10 µM unless noted
[3] = system: SNB-75 CNS; conditions: 10 µM unless noted
[4] = system: SNB-19 CNS; conditions: 10 µM unless noted
[5] = system: U251 CNS; conditions: 10 µM unless noted
[6] = system: PC-3 prostate; conditions: 10 µM unless noted
[7] = system: SK-MEL-5 melanoma; conditions: 10 µM unless noted
[8] = system: LOX IMVI melanoma; conditions: 10 µM
[9] = system: SK-MEL-28 melanoma; conditions: 10 µM unless noted
[10] = system: SK-MEL-2 melanoma; conditions: 10 µM unless noted
[11] = system: EKVX NSCLC; conditions: 10 µM unless noted
[12] = system: SN12C renal; conditions: 10 µM unless noted
[13] = system: TK-10 renal; conditions: 10 µM unless noted
[14] = system: ACHN renal; conditions: 10 µM unless noted
[15] = system: CAKI-1 renal; conditions: 10 µM unless noted
[16] = system: A498 renal; conditions: 10 µM unless noted
[17] = system: CCRF-CEM leukemia; conditions: 10 µM unless noted
[18] = system: MOLT-4 leukemia; conditions: 10 µM unless noted
[19] = system: UACC-62 melanoma; conditions: 10 µM unless noted
[20] = system: UO-31 renal; conditions: 10 µM unless noted

SMILES	growth [1]	growth [2]	growth [3]	growth [4]	growth [5]	growth [6]	growth [7]	growth [8]	growth [9]	growth [10]	growth [11]	growth [12]	growth [13]	growth [14]	growth [15]	growth [16]	growth [17]	growth [18]	growth [19]	growth [20]
Cc1c(O)ccc(SC#N)c1C	96.9% (inactive)	112% (inactive)	95.3% (inactive)	96.5% (inactive)	101% (inactive)	86.1% (inactive)	106% (inactive)	101% (inactive)	99.5% (inactive)	103% (inactive)	121% (inactive)	95.3% (inactive)	107% (inactive)	103% (inactive)	98.5% (inactive)	127% (inactive)	30.7% (inactive)	97.5% (inactive)		
c1ccc(-c2cccc(-c3ccccn3)n2)nc1	28% (inactive)	26% (inactive)	49% (inactive)	27.9% (inactive)	14.5% (inactive)		-50.8% (active)	-0.708% (active)	33% (inactive)	16.6% (inactive)	15.8% (inactive)	10.5% (inactive)	32.9% (inactive)	14% (inactive)		44.2% (inactive)	5.02% (active)	3.3% (active)	3.51% (active)	9.63% (active)
O=C(NOC(=O)c1ccccc1)c1ccccc1	101% (inactive)	110% (inactive)	108% (inactive)	109% (inactive)	105% (inactive)		105% (inactive)	100% (inactive)	119% (inactive)	97% (inactive)	95.7% (inactive)	108% (inactive)	97.8% (inactive)	101% (inactive)	86.5% (inactive)	94.6% (inactive)	70.6% (inactive)	93% (inactive)	109% (inactive)	
CC1(C)OC2C(COC(c3ccccc3)(c3ccccc3)c3ccccc3)OC(c3c[nH]c4c(N)ncnc34)C2O1 (centres undefined)	55.3% (inactive)	46.4% (inactive)	61.9% (inactive)	66.1% (inactive)	56.7% (inactive)	25% (inactive)	60.8% (inactive)	54.8% (inactive)	66.8% (inactive)	69.8% (inactive)	55.3% (inactive)		84.2% (inactive)	52.2% (inactive)	56.6% (inactive)	74.7% (inactive)	36.3% (inactive)	-7.93% (active)		58.3% (inactive)
CN(C)c1ccc(/C=C/c2ccnc3ccccc23)cc1	26.8% (inactive)	4.25% (active)	22.4% (inactive)	51.7% (inactive)	38.3% (inactive)		33% (inactive)	38.3% (inactive)	71.8% (inactive)	-5.02% (active)	22.4% (inactive)	36.2% (inactive)	59.5% (inactive)	47.4% (inactive)	45.7% (inactive)	62% (inactive)	51.1% (inactive)	33.1% (inactive)	34.4% (inactive)	50.2% (inactive)
CCN(CC)c1ccc(/C=C\C(=O)c2ccc(NC(C)=O)cc2)cc1	45.6% (inactive)	39.5% (inactive)	-0.746% (active)	61.5% (inactive)	41.9% (inactive)		97.4% (inactive)	74.1% (inactive)	82% (inactive)	76.8% (inactive)	79.1% (inactive)	48.9% (inactive)	92.4% (inactive)	61.4% (inactive)	54.9% (inactive)	71.6% (inactive)	82.9% (inactive)		78.5% (inactive)	
NCCCN(CCCN)CCCNCc1c2ccccc2c(CNCCCN(CCCN)CCCN)c2ccccc12	110% (inactive)	91.9% (inactive)	104% (inactive)	106% (inactive)	115% (inactive)	90.8% (inactive)	98.6% (inactive)	99.8% (inactive)	106% (inactive)	100% (inactive)		110% (inactive)	97.5% (inactive)			95.4% (inactive)		98.8% (inactive)		72.4% (inactive)
COC(=O)c1ccc(=O)c2nc3/c(=C/O)c(O)cc(=O)c3[nH]c12	10.1% (inactive)	29.4% (inactive)	12.6% (inactive)	11.6% (inactive)	7.56% (active)	30.5% (inactive)	22% (inactive)		34.2% (inactive)		35.3% (inactive)	-5.75% (active)	48.1% (inactive)	28.5% (inactive)	21.5% (inactive)	1.77% (active)	12.6% (inactive)	3.55% (active)		5.33% (active)
Fc1ccc(NCCS)cc1	105% (inactive)	111% (inactive)	80.4% (inactive)	107% (inactive)	97.9% (inactive)	99.1% (inactive)			103% (inactive)	102% (inactive)	101% (inactive)	97.9% (inactive)	106% (inactive)		110% (inactive)	101% (inactive)	96.6% (inactive)	95.3% (inactive)	106% (inactive)	84.7% (inactive)
O=C(Cc1ccccc1)C(F)(F)F	107% (inactive)	112% (inactive)	92.4% (inactive)	109% (inactive)	97.8% (inactive)	96.3% (inactive)			99.2% (inactive)	107% (inactive)		103% (inactive)	103% (inactive)	106% (inactive)	89.8% (inactive)	102% (inactive)		82.7% (inactive)	104% (inactive)	93.7% (inactive)
Cc1ccccc1N=C(N)Nc1ccccc1C (tested in a mixture with another compound)	66.5% (inactive)	97.3% (inactive)	99.5% (inactive)	89.1% (inactive)	84% (inactive)		73.1% (inactive)	93% (inactive)	105% (inactive)	85.7% (inactive)	85.3% (inactive)	82.8% (inactive)	67.8% (inactive)	77.9% (inactive)	52.9% (inactive)	96.8% (inactive)		37.1% (inactive)	90.5% (inactive)	71.1% (inactive)
S=C=Nc1ccc(N2CCOCC2)cc1	90.5% (inactive)	86.3% (inactive)	66.4% (inactive)	91.8% (inactive)	97.6% (inactive)	90.1% (inactive)	98.2% (inactive)	92.4% (inactive)	92.5% (inactive)	97.8% (inactive)		104% (inactive)	93.2% (inactive)	96.1% (inactive)	95.9% (inactive)	96.5% (inactive)		92.5% (inactive)		84.5% (inactive)
OC(c1cc(-c2ccc(C(F)(F)F)cc2)nc(C(F)(F)F)c1)C1CCCCN1 (centres undefined)	-36.1% (active) and -65.7% (active) and 14.6% (inactive)	-49.8% (active) and -67.9% (active) and -54.8% (active)	18.6% (inactive) and -18% (active) and 46.3% (inactive)	33.4% (inactive) and 37% (inactive) and 53.7% (inactive)	-89% (active) and -95.4% (active) and -62% (active)		-91.6% (active) and -98.8% (active) and 6.65% (active)	-55.2% (active) and -97.5% (active) and -80.7% (active)	-76.1% (active) and -93.1% (active) and 45.2% (inactive)	-61% (active) and 21.8% (inactive)		-50.3% (active) and -86.4% (active) and 28.5% (inactive)	-57.8% (active) and -14.4% (active) and 50.3% (inactive)	-24% (active) and 0.945% (active) and 24.3% (inactive)	-7.29% (active) and -52.3% (active) and 45.9% (inactive)	28% (inactive) and -60.5% (active) and 46.4% (inactive)	0.247% (active) and -56.8% (active) and 17% (inactive)	-21.7% (active) and -2.33% (active)	0.644% (active) and -95.1% (active) and 69.5% (inactive)	15.4% (inactive) and -59.3% (active) and 30.6% (inactive)
OC(Cc1cc(CC(O)(C(F)(F)F)C(F)(F)F)nc(CC(O)(C(F)(F)F)C(F)(F)F)c1)(C(F)(F)F)C(F)(F)F	9.46% (active)	-12.1% (active)	-8.76% (active)	16% (inactive)	-60.2% (active)	4.38% (active)	-83.3% (active)	0.881% (active)	26.5% (inactive)	-28.3% (active)	16% (inactive)		22.1% (inactive)	0.867% (active)	4.5% (active)	-18.8% (active)	7.23% (active)	-8.17% (active)		6.74% (active)
CCCCCCCCCCCC1=NCCCN1CCCC	91.7% (inactive)	86.1% (inactive)	102% (inactive)	101% (inactive)	100% (inactive)		95.8% (inactive)	77.1% (inactive)	103% (inactive)	107% (inactive)		98.4% (inactive)	108% (inactive)	104% (inactive)	111% (inactive)		87.4% (inactive)	92% (inactive)	96.7% (inactive)	84.3% (inactive)
Cn1c(-c2ccccc2)c(/C=C/C2=[N+](C)c3ccccc3C2(C)C)c2ccccc21	38.9% (inactive)	0.701% (active)	20.6% (inactive)	18.5% (inactive)	8.73% (active)	8.69% (active)	-98.4% (active)	14.8% (inactive)	22.5% (inactive)	6.41% (active)		7.02% (active)	3.06% (active)	18.2% (inactive)	35.6% (inactive)	3.03% (active)	8% (active)	-10.6% (active)		74% (inactive)
